Source: PubChem BioAssay (NCI)
This is part of a sample that, as a whole, favours compounds with a hit. Of some 79,000 tested, about 15% had one in any assay. The source made the active and inactive calls. No stated cut-off is given here; in the data, active means growth inhibition above about 70%; inactive means the rest.

Legend:
[1] = NCI Yeast Anticancer Drug Screen. Data for the wt1 strain (AID 149);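 further: 0% = growth of vehicle-treated wt1 cultures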; conditions: S. cerevisiae wt1 strain (SPY 50644) growth inhibition, stronger effect = higher value
Summary of the method: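 Yeast wt1 strain exposed to compounds; growth inhibition measured relative to vehicle-treated controls.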

[2] = NCI Yeast Anticancer Drug Screen. Data for the rad50EPP+ strain (AID 151);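 further: 0% = growth of vehicle-treated control cultures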; conditions: S. cerevisiae rad50 mutant strain, stronger effect = higher value
Summary of the method: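 Yeast strain carrying rad50 alteration (rad50EPP+) exposed to compounds; growth inhibition measured relative to vehicle-treated controls.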

[3] = NCI Yeast Anticancer Drug Screen. Data for the rad50 strain (AID 155);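 further: 0% = growth of vehicle-only cultures of the same strain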; conditions: S. cerevisiae rad50 strain growth inhibition, stronger effect = higher value
Summary of the method: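 Yeast carrying a defined DNA repair defect were exposed to test compounds, and growth was compared with vehicle-treated controls to give percent inhibition.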

[4] = NCI Yeast Anticancer Drug Screen. Data for the mec2-1 strain (AID 157); conditions: S. cerevisiae mec2-1 strain, stronger effect = higher value
Summary of the method: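 mec2-1 yeast strain, carrying an alteration in DNA damage repair or cell cycle control, was exposed to compounds; growth inhibition was measured relative to vehicle-treated controls.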

[5] = NCI Yeast Anticancer Drug Screen. Data for the rad14 strain (AID 159);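 further: 0% = growth of vehicle-treated control cultures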; conditions: S. cerevisiae rad14 strain growth inhibition, stronger effect = higher value
Summary of the method: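 Yeast cells carrying a defined DNA-repair defect were exposed to compounds, and growth inhibition was calculated relative to vehicle-treated control cultures.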

[6] = NCI Yeast Anticancer Drug Screen. Data for the sgs1 mgt1 strain (AID 161);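 further: 0% = growth of cultures given vehicle only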; conditions: S. cerevisiae sgs1 mgt1 strain, stronger effect = higher value
Summary of the method: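 This yeast growth screen uses a strain with defined DNA-repair lesions; compound-treated growth is compared with vehicle-treated growth.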

[7] = NCI Yeast Anticancer Drug Screen. Data for the CLN2oe strain (AID 163);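 further: 0% = growth of vehicle-only control cultures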; conditions: S. cerevisiae CLN2oe strain, stronger effect = higher value
Summary of the method: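 Yeast cells carrying a defined cell-cycle control alteration were exposed to test compounds. Growth inhibition was scored against vehicle-treated control cultures.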

[8] = NCI Yeast Anticancer Drug Screen. Data for the cln2 rad14 strain (AID 165);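 further: 0% = growth equal to vehicle treated cultures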; conditions: S. cerevisiae cln2 rad14 strain, stronger effect = higher value
Summary of the method: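 Yeast carrying cln2 and rad14 alterations (cell cycle control and DNA damage repair) were exposed to compounds. Growth inhibition was measured against vehicle-treated controls.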

[9] = NCI Yeast Anticancer Drug Screen. Data for the bub3 strain (AID 167); conditions: S. cerevisiae bub3 mutant strain, stronger effect = higher value
Summary of the method: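 Compounds were applied to a genetically altered yeast strain carrying a cell-cycle control defect. Growth inhibition was scored against vehicle-treated controls.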

[10] = NCI Yeast Anticancer Drug Screen. Data for the wt2 strain (AID 169);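 further: 0% = growth of vehicle-treated yeast cultures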; conditions: S. cerevisiae wt2 strain growth inhibition, stronger effect = higher value
Summary of the method: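 Yeast cells were exposed to test compounds, and growth inhibition was measured relative to vehicle-treated controls.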

[11] = NCI Yeast Anticancer Drug Screen. Data for the mlh1 strain (AID 171);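 further: 0% = growth of vehicle-treated control cultures of the same strain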; conditions: S. cerevisiae mlh1 strain growth inhibition, stronger effect = higher value
Summary of the method: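 Yeast carrying a defined genetic alteration in DNA damage repair or cell cycle control were exposed to test compounds. Growth inhibition was measured relative to vehicle-treated controls.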

[12] = NCI Yeast Anticancer Drug Screen. Data for the sgs1 strain (AID 173);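 further: 0% = growth of vehicle-only control cultures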; conditions: S. cerevisiae sgs1 mutant, stronger effect = higher value
Summary of the method: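 Yeast mutant strains carrying defined defects in DNA damage repair or cell cycle control were exposed to test compounds. Growth inhibition was scored against vehicle-treated controls.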

[13] = NCI Yeast Anticancer Drug Screen. Data for the mlh1 rad18 strain (AID 175); conditions: S. cerevisiae mlh1 rad18 strain growth inhibition, stronger effect = higher value
Summary of the method: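 Growth inhibition of the yeast strain was measured after compound exposure and expressed relative to vehicle-treated controls. The strain carries defined defects in DNA damage repair.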

[14] = NCI Yeast Anticancer Drug Screen. Data for the rad18 strain (AID 177); conditions: S. cerevisiae rad18 mutant growth inhibition, stronger effect = higher value
Summary of the method: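 Yeast carrying a defined DNA damage repair alteration were exposed to compounds. Growth inhibition was expressed relative to vehicle-treated controls.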

[15] = at 5.0 µM (retest, dose inferred, filed as 0.5)
[16] = at 50.0 µM (retest, dose inferred, filed as 5.0)

Measured: growth inhibition

O=C(O)NCC1CCCCC1 (tested in a mixture with another compound)
inactive: [1]; at 1.2 µM -1% | [1]; at 3.7 µM -4% | [1]; at 11.0 µM -4% | [1]; at 33.0 µM -5% | [1]; at 100.0 µM -4% | [2]; at 1.2 µM 0% | [2]; at 3.7 µM -4% | [2]; at 11.0 µM -3% | [2]; at 33.0 µM 7% | [2]; at 100.0 µM 4% | [3]; at 1.2 µM 2% | [3]; at 3.7 µM -3% | [3]; [15] 1% | [3]; at 11.0 µM -6% | [3]; at 33.0 µM 7% | [3]; [16] 38% | [3]; at 50.0 µM -12.8% | [4]; at 1.2 µM -3% | [4]; at 3.7 µM -1% | [4]; [15] -15% | [4]; at 11.0 µM -4% | [4]; at 33.0 µM -5% | [4]; [16] 19% | [4]; at 50.0 µM 8.35% | [4]; at 100.0 µM 22% | [5]; at 1.2 µM 0% | [5]; at 3.7 µM -6% | [5]; at 11.0 µM -5% | [5]; at 33.0 µM -1% | [5]; at 100.0 µM 61% | [6]; [15] -2% | [6]; [16] 39% | [6]; at 50.0 µM -35.7% | [7]; at 1.2 µM 1% | [7]; at 3.7 µM -7% | [7]; at 11.0 µM -6% | [7]; at 33.0 µM -5% | [7]; at 100.0 µM 26% | [8]; [15] -4% | [8]; [16] 11% | [8]; at 50.0 µM 33% | [9]; at 1.2 µM -4% | [9]; at 3.7 µM -4% | [9]; [15] -5% | [9]; at 11.0 µM -7% | [9]; at 33.0 µM -2% | [9]; [16] 10% | [9]; at 50.0 µM 0.5% | [9]; at 100.0 µM 58% | [10]; at 1.2 µM -2% | [10]; at 3.7 µM 2% | [10]; at 11.0 µM -5% | [10]; at 33.0 µM -4% | [10]; at 100.0 µM 37% | [11]; at 1.2 µM -2% | [11]; at 3.7 µM -6% | [11]; at 11.0 µM -7% | [11]; at 33.0 µM -3% | [11]; at 100.0 µM 32% | [12]; at 1.2 µM -4% | [12]; at 3.7 µM 6% | [12]; at 11.0 µM -23% | [12]; at 33.0 µM -5% | [13]; [15] 0% | [13]; [16] 34% | [13]; at 50.0 µM 6.1% | [14]; at 1.2 µM 0% | [14]; at 3.7 µM -1% | [14]; at 11.0 µM -5% | [14]; at 33.0 µM 2% | [14]; at 100.0 µM 45%
active: [3]; at 100.0 µM 83% | [12]; at 100.0 µM 75%
